According to PubChem BioAssay:
Calls of active or inactive are those of the source. Unless noted, how the calls were made is not given here.

Legend:
[1] = system: XIP peptide (Xip251-270) binding; experiment: small-molecule binders of XIP peptide, primary screen, biochemical, small-molecule microarray, fluorescence 635/667 nm, 0.1 µg/mL protein (AID 1182); details: fluorescent protein binding, 635 nm, higher = more signal, called active from +8 up or from −8 down
XIP peptide (Xip251-270) = experiment: small-molecule binders of XIP peptide, primary screen, biochemical, small-molecule microarray, fluorescence 635/667 nm, 0.5 µg/mL protein (AID 1183); details: small-molecule microarray binding, fluorescence 635 nm; higher = more signal
[2] = Plasmodium falciparum growth inhibition, primary screen, strain 3D7, DAPI fluorescence, 100 nL (AID 1184);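 further: parasites grown inside human red blood cells in medium with human serum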; details: P. falciparum 3D7 growth, 3 d, higher = more signal
[3] = biological target: Homeobox protein Hox-A13 (Mus musculus) (UniProt Q62424); experiment: inhibitors of HoxA13-DNA binding, primary screen, biochemical, fluorescence polarization, labeled oligonucleotide (AID 1185); details: 15 min, higher = more signal, called active from +8 up or from −8 down
[4] = inhibitors of hydroxyurea-induced Chk1 phosphorylation, primary screen, imaging, HeLa, phospho-Chk1 antibody, percent positive cells (AID 1186); details: hydroxyurea-induced phospho-Chk1 immunofluorescence imaging, higher = more signal
[5] = inhibitors of hydroxyurea-induced Chk1 phosphorylation, primary screen, imaging, HeLa, phospho-Chk1 nuclear intensity (AID 1187); details: hydroxyurea-induced phospho-Chk1 immunofluorescence imaging, higher = more signal

Chain of Homeobox protein Hox-A13 (Mus musculus) (Q62424 whole entry, looked up): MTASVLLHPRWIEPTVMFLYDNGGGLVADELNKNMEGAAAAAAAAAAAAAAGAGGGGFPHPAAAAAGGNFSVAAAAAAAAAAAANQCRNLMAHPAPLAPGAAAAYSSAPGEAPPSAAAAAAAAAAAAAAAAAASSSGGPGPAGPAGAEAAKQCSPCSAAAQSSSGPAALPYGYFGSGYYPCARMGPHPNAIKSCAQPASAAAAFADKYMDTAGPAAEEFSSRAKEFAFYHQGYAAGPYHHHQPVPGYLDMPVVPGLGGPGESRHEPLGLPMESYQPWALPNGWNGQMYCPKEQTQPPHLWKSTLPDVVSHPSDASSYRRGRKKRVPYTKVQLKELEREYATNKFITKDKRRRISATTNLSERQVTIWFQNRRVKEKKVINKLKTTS

COCCOC(=O)N1C(=O)[C@@]2(c3cc(C#CCNC(N)=O)ccc31)[C@H](C(=O)N1CCCCCCC1)[C@H]1C(=O)O[C@H](c3ccccc3)[C@H](c3ccccc3)N1[C@@H]2c1ccccc1OCCO
composite z-score [1]: 0.252 (inactive)
composite z-score (XIP peptide (Xip251-270)): 0.276
z-score [2]: -1.87
z-score [3]: 3.73 (inactive)
z-score [4]: -0.0292 (inactive)
z-score [5]: -0.349 (inactive)

COCCOC(=O)N1C(=O)[C@@]2(c3cc(C#CCNC(N)=O)ccc31)[C@H](c1ccc(OCCO)cc1)N1[C@H](c3ccccc3)[C@H](c3ccccc3)OC(=O)[C@H]1[C@@H]2C(=O)N1CCCCCCC1
composite z-score [1]: 0.067 (inactive)
composite z-score (XIP peptide (Xip251-270)): -0.26
z-score [2]: -2.1
z-score [3]: -11.3 (active)
z-score [4]: 0.174 (inactive)
z-score [5]: 0.272 (inactive)

CC(=O)NCCCC[C@@H]1NC(=O)[C@@H]2C[C@H](C(=O)NCc3ccc(F)cc3)[C@H](c3cccc(OCCO)c3)N2C1=O
composite z-score [1]: 0.356 (inactive)
composite z-score (XIP peptide (Xip251-270)): 0.117
z-score [2]: 0.447
z-score [3]: -4.11 (inactive)
z-score [4]: 0.676 (inactive)
z-score [5]: 0.312 (inactive)

CC(C)NC(=O)[C@@]1(Cc2ccccc2I)c2ccccc2C(=O)N(C2CCCCC2)[C@H]1c1ccc(CO)cc1
composite z-score [1]: 1.02 (inactive)
composite z-score (XIP peptide (Xip251-270)): 0.84
z-score [2]: -1.89
z-score [3]: -4.58 (inactive)
z-score [4]: 0.551 (inactive)
z-score [5]: 0.615 (inactive)

O=C/C=C/c1ccccc1Cl
composite z-score [1]: 0.0944 (inactive)
composite z-score (XIP peptide (Xip251-270)): -0.264
z-score [2]: 0.316
z-score [3]: -0.26 (inactive)
z-score [4]: 0.152 (inactive)
z-score [5]: 0.0674 (inactive)

CCOC(=O)C[C@H]1[C@H](OC(=O)Cc2ccc3c(c2)OCO3)[C@@H](NC(=O)c2ccc3ccccc3c2)c2cc(OCCCO)ccc2N1C(=O)Cc1ccc(OC)cc1
composite z-score [1]: 1.46 (inactive)
composite z-score (XIP peptide (Xip251-270)): 0.737
z-score [2]: -0.415
z-score [3]: -2.03 (inactive)
z-score [4]: 0.407 (inactive)
z-score [5]: 0.668 (inactive)

C=CCN(C(=O)C1N(c2ccc(CCO)cc2)C(=O)C2C(C(=O)O)C3C=CC21O3)C(C)(C)C (stereo unspecified)
composite z-score [1]: 0.865 (inactive)
composite z-score (XIP peptide (Xip251-270)): -1.52
z-score [2]: -1.71
z-score [3]: 0.729 (inactive)
z-score [4]: 0.0293 (inactive)
z-score [5]: -0.112 (inactive)

O=C1O[C@H](c2ccccc2)[C@H](c2ccccc2)N2[C@H]1[C@@H](C(=O)Nc1nc3ccccc3s1)[C@]1(C(=O)Nc3ccc(C#CC4=CCCCC4)cc31)[C@H]2c1ccccc1OCCO
composite z-score [1]: 0.0485 (inactive)
composite z-score (XIP peptide (Xip251-270)): 0.0555
z-score [2]: -2.09
z-score [3]: -9.05 (active)
z-score [4]: 0.205 (inactive)
z-score [5]: 0.375 (inactive)

CC(=O)NCCCC[C@@H]1NC(=O)[C@@H]2C[C@H](C(=O)NCCCCCCN(C)C)[C@H](c3ccc(O)cc3)N2C1=O
composite z-score [1]: 1.9 (inactive)
composite z-score (XIP peptide (Xip251-270)): 0.852
z-score [2]: -0.289
z-score [3]: -0.0113 (inactive)
z-score [4]: 0.313 (inactive)
z-score [5]: 0.54 (inactive)

CC(c1ccccc1)C(O)C1C=CC2C(=O)N(C)C(=O)C2N1N(c1ccccc1)c1ccccc1 (stereo unspecified)
composite z-score [1]: 0.0311 (inactive)
composite z-score (XIP peptide (Xip251-270)): -0.62
z-score [2]: -0.141
z-score [3]: -4.26 (inactive)
z-score [4]: 0.75 (inactive)
z-score [5]: -0.173 (inactive)

C[N+](C)(C)CCCCNC(=O)[C@H]1C[C@H]2C(=O)NCC(=O)N2[C@H]1c1cccc(OCCO)c1
composite z-score [1]: 1.88 (inactive)
composite z-score (XIP peptide (Xip251-270)): 0.839
z-score [2]: 0.312
z-score [3]: -2.52 (inactive)
z-score [4]: 0.0452 (inactive)
z-score [5]: -0.0729 (inactive)

C=CCOC(=O)[C@@H]1[C@H]2C(=O)O[C@H](c3ccccc3)[C@H](c3ccccc3)N2[C@H](c2ccc(OCCOC(=O)[C@H]3C[C@H]4C(=O)N5CCC[C@H]5C(=O)N4[C@H]3c3ccc(O)cc3)cc2)[C@@]12C(=O)Nc1ccccc12
composite z-score [1]: 1.22 (inactive)
composite z-score (XIP peptide (Xip251-270)): 0.804
z-score [2]: -2.01
z-score [3]: 1.59 (inactive)
z-score [4]: 0.458 (inactive)
z-score [5]: 0.895 (inactive)

COC(=O)Cn1c(C(=O)N2CCCC2)cc2c1C[C@H]1CN(C(=O)c3ccccc3)[C@@](Cc3ccc(OC)cc3)(C(=O)OC)[C@@H]21
composite z-score [1]: 0.516 (inactive)
composite z-score (XIP peptide (Xip251-270)): 0.518
z-score [2]: -1.48
z-score [3]: -3.21 (inactive)
z-score [4]: 0.847 (inactive)
z-score [5]: 0.487 (inactive)

[N-]=[N+]=NCc1ccccc1C[C@]1(C(=O)N2CCCCC2)N=C(c2ccc(OCCCO)cc2)O[C@H]1c1ccccc1CN=[N+]=[N-]
composite z-score [1]: 1.52 (inactive)
composite z-score (XIP peptide (Xip251-270)): 0.811
z-score [2]: -2.32
z-score [3]: 1.1 (inactive)
z-score [4]: -0.0016 (inactive)
z-score [5]: 0.164 (inactive)

COCCOC(=O)N1C(=O)[C@@]2(c3cc(C#CCC(C(=O)OC)C(=O)OC)ccc31)[C@H](C(=O)N1CCN(c3ncccn3)CC1)[C@H]1C(=O)O[C@H](c3ccccc3)[C@H](c3ccccc3)N1[C@@H]2c1ccc(O)cc1
composite z-score [1]: 1.36 (inactive)
composite z-score (XIP peptide (Xip251-270)): 0.843
z-score [2]: -2.08
z-score [3]: -0.323 (inactive)
z-score [4]: -0.447 (inactive)
z-score [5]: -0.685 (inactive)

O=C(NCc1ccccc1)[C@@]1(Cc2ccccc2)COC(c2ccc(OCCCO)cc2)=N1
composite z-score [1]: 0.489 (inactive)
composite z-score (XIP peptide (Xip251-270)): 0.75
z-score [2]: -2.15
z-score [3]: -4.9 (inactive)
z-score [4]: -0.583 (inactive)
z-score [5]: -0.649 (inactive)
